Compounds with a hit are over-represented: about 6.9% of the library has one in this group of screens.
PLK1 PBD inh = inhibitors of human PLK1 polo-box domain binding; P53350; Plk1 PBD binding of FITC phosphopeptide, fluorescence polarization; Potency, µM, for inactives: max response, negative = inhibition, hits mostly inhibitors; 2.8% of 360,000 active; also: series mostly up to about 57 µM; % is scaled to controls: 0 for no effect and ±100 for the full control effect; nearly all actives have a fitted effect of over 65% in size
JMJD2A Tudor inh = inhibitors of human JMJD2A Tudor domain; AlphaScreen JMJD2A-Tudor / H3K4me3 peptide binding; AID 504339; Potency, µM (top dose mostly 114 µM), without a hit: top-dose activity change, negative = inhibition, usual class: inhibitors; 4.4% of 390,000 active; also: % is scaled to controls: 0 for no effect and ±100 for the full control effect; nearly all actives have a fitted effect of over 50% in size
L3MBTL1 inh = blocks human L3MBTL1. Q9Y468. AlphaScreen L3MBTL1–H3K9me1 peptide binding. Potency, µM (top dose mostly 57.1 µM), without a hit: at the top dose activity, negative = inhibition, usual class: inhibitors. 0.66% of 230,000 active; also: % is scaled to controls: 0 for no effect and ±100 for the full control effect; nearly all actives have a fitted effect of over 60% in size
Target sequence (Q9Y468 whole entry, looked up): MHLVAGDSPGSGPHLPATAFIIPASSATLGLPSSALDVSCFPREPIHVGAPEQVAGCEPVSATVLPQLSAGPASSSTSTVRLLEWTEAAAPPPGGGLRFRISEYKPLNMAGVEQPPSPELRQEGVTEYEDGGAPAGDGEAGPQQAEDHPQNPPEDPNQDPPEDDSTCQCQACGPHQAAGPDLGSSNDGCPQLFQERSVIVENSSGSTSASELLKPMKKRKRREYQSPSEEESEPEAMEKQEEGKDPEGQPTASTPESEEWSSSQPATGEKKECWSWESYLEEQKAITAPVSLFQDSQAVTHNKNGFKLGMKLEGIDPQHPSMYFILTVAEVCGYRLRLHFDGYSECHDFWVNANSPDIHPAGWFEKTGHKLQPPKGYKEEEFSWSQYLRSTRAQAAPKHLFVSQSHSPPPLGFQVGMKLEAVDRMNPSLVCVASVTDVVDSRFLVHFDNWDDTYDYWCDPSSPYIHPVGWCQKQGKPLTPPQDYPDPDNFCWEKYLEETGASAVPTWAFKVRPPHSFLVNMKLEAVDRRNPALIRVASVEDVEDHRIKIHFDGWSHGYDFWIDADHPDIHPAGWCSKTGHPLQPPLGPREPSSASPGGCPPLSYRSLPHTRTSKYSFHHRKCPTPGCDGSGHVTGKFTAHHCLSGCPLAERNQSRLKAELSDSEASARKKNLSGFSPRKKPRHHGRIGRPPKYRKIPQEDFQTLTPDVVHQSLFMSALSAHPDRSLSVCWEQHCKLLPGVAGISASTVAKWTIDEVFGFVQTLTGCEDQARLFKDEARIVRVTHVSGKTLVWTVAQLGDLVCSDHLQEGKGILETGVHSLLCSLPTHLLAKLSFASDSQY
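L3MBTL1 (50 nM) pre-complexed 30 min with biotinylated H3(1-15)K9me1 peptide (75 nM), then compounds added for 30 min at room temperature; AlphaScreen streptavidin donor/nickel chelate acceptor beads (10 ug/mL final) read after 30 min dark incubation.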
HP1b chromo inh = HP1-beta chromodomain-methylated histone interaction inhibition; AlphaScreen HP1-beta / biotin-H3K9me3 peptide binding; 0.56% of 390,000 active; Potency, µM (doses to about 114 µM), for inactives: top-dose activity change, negative = inhibition, usual class: inhibitors; P83916; AID 540317; also: nearly all actives have a fitted effect of over 70% in size
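HP1-beta protein (50 nM final) preincubated 30 min at room temperature with biotinylated H3(1-18)K9me3 peptide (50 nM) in PBS pH 7.4, 0.01% Tween-20, then compound added for 30 min. AlphaScreen streptavidin donor/nickel chelate acceptor beads (10 ug/mL final), 30 min dark, luminescence read.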
BAZ2B block = inhibitors of human BAZ2B bromodomain | AID 504333 | 4.4% of 360,000 active | Potency, µM (highest dose often 114 µM), for the others: at the highest dose activity change, negative = inhibition, most hits filed as inhibitors | AlphaScreen BAZ2B-H3K14Ac peptide displacement; also: % is scaled to controls: 0 for no effect and ±100 for the full control effect; nearly all actives have a fitted effect of over 60% in size
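AlphaScreen luminescence quantifies BAZ2B engagement of H3K14Ac peptide; the protein and biotinylated peptide are both at 50 nM final, buffer PBS pH 7.4 with 0.01% Tween-20, all steps at room temperature.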
VDR inh = blocks the human vitamin D receptor; 0.93% of 400,000 active; Potency, µM, without a hit: max response, negative = inhibition, hits mostly inhibitors; VDR-SRC2-3 peptide fluorescence polarization, 2 h; also: % is scaled to controls: 0 for no effect and ±100 for the full control effect
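VDR–SRC2-3 interaction, FP format. Cmpds 23 nl via pintool, brief spin, 2 h ambient incubation.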
* marks the source's active call; other numbers are inactive results; ? = inconclusive; · = no result shown; [ ] = dose if it differs, or a comment. Calls follow the shape of the dose curve; as a rule, active = well fitted curve in the direction sought with a large enough effect; inconclusive = small, poorly fitted or top-dose-only effect, or another doubt; inactive = no such curve, though single readings can be large; an effect the other way counts as inactive or inconclusive. Potency is read from the fitted curve at half-maximal effect.

SMILES	PLK1 PBD inh	JMJD2A Tudor inh	L3MBTL1 inh	HP1b chromo inh	BAZ2B block	VDR inh
O=C(NCC(=O)N1CC=C(c2ccccc2)CC1)c1ccccc1Br	4%	-11%	·	19%	-19%	-6%
c1ccc(CCN(Cc2ccccc2)C2CCN(C3CCCC3)CC2)cc1	-9%	2.2µM*	·	?	50µM*	-8%
COC(=O)C1=C(C)N(Cc2ccccc2)C(=S)N[C@H]1CCc1ccccc1	·	·	·	·	-11%	·
Oc1ccc(C=NNC(=S)Nc2cccnc2)nc1	1%	10µM*	·	19%	·	-15%
COc1cc(/C=N/Nc2ccc(Cl)nn2)cc(OC)c1O	-3%	-21%	·	?	-12%	-2%
CN1CCN(/C=N/c2sc3c(c2C#N)CCCCC3)CC1	-9%	?	-4%	4%	?	-10%
Cc1ccc(OCCn2c(=S)[nH]c3ccccc32)c(C(C)C)c1	-6%	-25%	-7%	-10%	?	?
O=c1[nH]c(CN2CCN(c3ccccc3)CC2)nc2ccccc12	-7%	-15%	·	25%	-35%	16%
CC(=O)C1=C(C)NC(SCc2ccc(C#N)cc2)=C(C#N)C1c1ccco1 (stereo unspecified)	-20%	20µM*	4%	34%	-33%	-10%
COc1ccc(OC)c(CN2C(=O)CN(S(C)(=O)=O)CC2(C)C(=O)NC(C)C)c1 (stereo unspecified)	-1%	·	·	·	·	·
COc1ccc(-c2nc(SCC(=O)Nc3ccc4c(c3)OCCO4)c(-c3ccc(C)cc3)[nH]2)cc1OC	·	?	·	2%	-23%	13%
Sc1oc(-c2ccccc2)cc1C=Nc1ccccc1	-9%	20µM*	·	?	20µM*	?
CC1=NN(c2ccc(C)cc2)C(=O)/C1=C\C=C\c1ccccc1	-28%	4.5µM*	?	5.6µM*	2.5µM*	79µM*
COc1ccc(C(=O)O)cc1S(=O)(=O)Nc1ccccc1-c1ccccc1	-15%	-10%	·	6%	0%	-23%
CCOC(=O)N1CCN(C(=O)c2ccc(CS(=O)(=O)c3ccc(OC)cc3)o2)CC1	27µM*	?	6%	10%	12%	?
CCOC(=O)c1nc(Nc2ccc(N3CCC(C)CC3)cc2)c2ccccc2n1	3%	28µM*	-29%	?	40µM*	2%
CC1CCN(C(=O)c2nc[nH]c2C(=O)N2CCc3ccccc3C2)CC1	1%	-5%	2%	33%	1%	-20%
CCN(CC)C(=O)CSc1nc(O)c(Cc2ccccc2)c(=O)n1-c1ccccc1C	-12%	-16%	0%	10%	5%	9%
CN(C)c1ccc(-c2cncnc2NCCN2CCOCC2)cc1	·	·	·	·	·	40µM*
O=C(NC1CCCC1)C(c1ccc(F)cc1)N(C(=O)c1csnn1)C1CC1 (stereo unspecified)	-2%	-8%	·	4%	-1%	-7%
CCOc1cc(N)c(Cl)cc1C(=O)NCC1CN(Cc2ccc(F)cc2)CCO1 (stereo unspecified)	3%	50µM*	·	10%	·	9%
COc1ccc2c(c1)C(=O)[C@H](OC(=O)Nc1ccc(OC(F)F)cc1)[C@@H](c1ccc(OC)c(Br)c1)O2	·	·	·	·	·	15%
CC(=O)c1ccc(NC(=S)Nc2cccc3cnccc23)cc1	30µM*	-12%	·	3%	?	?
Cc1ccc(NC(=O)NCCOCCn2c(=O)oc3ccccc32)cc1C	·	-16%	·	26%	-12%	6%
CCN(CC)c1ccc(NC(=O)c2cnn(CC)c2)cc1	7%	?	-14%	?	40µM*	-3%
SMILES	PLK1 PBD inh	JMJD2A Tudor inh	L3MBTL1 inh	HP1b chromo inh	BAZ2B block	VDR inh
Cc1cccc(NC(=O)C2CCC(CNS(=O)(=O)c3csc(C(N)=O)c3)CC2)c1C (stereo unspecified)	·	-3%	·	14%	4%	6%
O=C(CN1C(=O)S/C(=C\c2ccc(O)c([N+](=O)[O-])c2)C1=O)Nc1ccc(N2CCOCC2)cc1	?	56µM*	·	?	45µM*	-10%
c1ccc(OCc2nn3c(-c4ccncc4)nnc3s2)cc1	0%	-16%	35%	52%	38%	-12%
Cc1ccc(-c2cc(C(=O)NCCCn3ccnc3)c3cc(Br)ccc3n2)o1	24µM*	79µM*	-21%	-17%	-2%	-6%
O=c1[nH]cnc2c1nc(Cl)n2C1OC(CO)C(O)C1O (stereo unspecified)	·	·	·	·	·	1%
COc1ccccc1-c1ccc(/C=C2/C=C(CC(C)C)OC2=O)o1	-18%	?	?	?	40µM*	?
O=C(CSc1nncc2ccccc12)Nc1cccc(C(=O)O)c1	19µM*	1%[11.4 µM]	·	-9%	?	-17%
CC1CC(C)CN(CCCNC(=O)c2ccc3c(c2)NC(=O)CS3)C1 (stereo unspecified)	30µM*	-32%	·	15%	-2%	-2%
Nc1sc2c(c1C(=O)c1ccccc1)CCCC2	21µM*	?	-12%	-14%	-34%	?
COc1ccc(NC(=O)CSc2ncc(-c3ccc(F)cc3)n2Cc2ccco2)cc1	-6%	56µM*	?	?	32µM*	0%
COc1cc(OC)c2c(-c3ccccc3)cc(=O)oc2c1C(CCN1CCCCC1)c1ccc2c(c1)OCO2 (stereo unspecified)	4%	?	·	-20%	?	5%
CC(C)c1c(O)ccc2c1CCC1[C@@](C)(C=O)CCC[C@@]21C (stereo partly specified)	·	·	·	·	·	-5%
CC1CCCCN1S(=O)(=O)c1ccc(C(=O)Nc2nnc(C3=COCCO3)o2)cc1 (stereo unspecified)	-9%	-28%	·	23%	89µM*	0%
O=C(CN1CCCCCCC1)N/N=C/c1ccccc1F	-5%	71µM*	-12%	-3%	56µM*	5%
CCOc1ccc(OCCn2ccnc2)cc1	-7%	5µM*	0%	?	50µM*	-10%
COc1ccc(Br)cc1CN1CCN(S(=O)(=O)Cc2ccccc2)CC1	-11%	8.9µM*	·	?	-21%	-11%
Cc1ccc(C)c(Cn2c(=O)cc(C(F)(F)F)c3c(C)nn(C)c32)c1	·	70%	·	104%	60%	0%
C[C@H](NC(=O)N1CCn2c1nc1ccccc12)C(=O)NC1CC1	3%	-13%	·	16%[57 µM]	-18%	9%
OC1(c2ccc(OC(F)F)cc2)CSC(=Nc2cccnc2)N1C1CC1 (stereo unspecified)	-7%	?	-25%	-19%	?	5%
O=C(N1CCc2ccc(S(=O)(=O)N3CCN(S(=O)(=O)c4ccc5c(c4)OCCO5)CC3)cc2C1)C(F)(F)F	·	-4%	·	·	·	·
COCCNC(=O)C1(C)CCCN(C(=O)Cc2ccc3ccccc3c2)C1 (stereo unspecified)	2%	·	·	·	·	·
Nn1c(SCC(=O)NC2CCCc3ccccc32)nnc1-c1ccc(Cl)cc1Cl (stereo unspecified)	·	·	-10%	·	2%	·
O=C(N/N=C/c1sc2ccccc2c1O)c1cccc2ccccc12	52%	79µM*	-13%	-37%	45µM*	?

Assay outcomes: PubChem, National Center for Advancing Translational Sciences (NCATS)
